Chronic BCR inh: blocks chronic active B-cell receptor signaling; hit rate 0.05% among 340,000; Potency, µM (titrated, usually from 46.1 µM), without a hit: at the top dose activity change, negative = inhibition, actives largely listed as inhibitors; ABC-DLBCL IkBa-CBG/CBR reporter, luminescence ratio, 4 h; active = well fitted inhibition curve with a large enough effect in the signal ratio, with a control signal flat, not every such curve was filed as active; inconclusive = small, poorly fitted or top-dose-only effect, or effect the other way, or a change in a side signal; the % refers to the signal ratio;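 note: potency is the fitted concentration of half-maximal effect; plate controls were basal doxycycline-induced cells for no effect and cells given 10 µM MG132 for full effect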
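Compounds up to 46 uM were incubated four hours with TMD8 cells whose green CBG68 luciferase is fused to IkappaBalpha; red CBR luminescence normalised the signal, and concentration-effect curves were fitted to fusion, red and ratio data.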
PTAP TSG101 blk: blocks PTAP/TSG101 interaction to inhibit HIV-1 budding. 340,000 tested, under 10 active. Potency, µM (series often up to 115 µM), without a hit: at the highest dose activity change, negative = inhibition, usual class: inhibitors. Fluorescence polarization, FITC-PTAP peptide / Tsg101 binding. AID 493005; active = well fitted inhibition curve with a large enough effect in the main read-out, with a control signal flat, not every such curve was filed as active; inconclusive = small, poorly fitted or top-dose-only effect, or effect the other way, or a change in a side signal; inactive = no such curve, though single readings can be large or run the other way; note: potency is the fitted concentration of half-maximal effect; % of control where 0% means no effect
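Compounds were pin-transferred onto Tsg101 binding domain (10 uM final) in HEPES pH 7.5 buffer, then FITC-PTAP peptide was added at 50 nM final. After 20 min at RT, polarization reported peptide displacement across a qHTS concentration series.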
Menin MLL FP TR: inhibitors of human menin-MLL interaction, mutant MLL peptide; O00255; Menin + Texas Red MLL mutant peptide, fluorescence polarization; Potency, µM (top dose mostly 61.6 µM), without a hit: at the highest dose FP activity change, negative = inhibition, most hits filed as inhibitors; hit rate 0.23% among 270,000; AID 1768; active = well fitted inhibition curve with a large enough effect in the polarisation, with a control signal flat, not every such curve was filed as active; inconclusive = small, poorly fitted or top-dose-only effect, or effect the other way, or a change in a side signal; inactive = no such curve, though single readings can be large or run the other way; the % refers to the polarisation; note: potency is the fitted concentration of half-maximal effect; % of control where 0% means no effect
B2AR arrestin: agonists driving beta-arrestin recruitment to human beta2-adrenergic receptor. P07550. beta-arrestin recruitment to beta2AR, cell-based reporter. Potency, µM (doses to about 46.1 µM), for inactives: top-dose activation, actives largely listed as activators. hit rate 0.02% among 330,000; active = well fitted activation curve with a large enough effect; inconclusive = small, poorly fitted or top-dose-only effect;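 note: potency is the fitted concentration of half-maximal effect; 0% = DMSO controls and full agonism = EC100 isoproterenol or metaproterenol; nearly all actives have a fitted effect of over 65% in size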
CXXC DNA block: blocks binding of human MLL CXXC domain to DNA | Potency, µM (doses to about 115 µM), without a hit: at the top dose activity change, negative = inhibition, hits mostly inhibitors | Q03164 | hit rate 0.037% among 290,000 | MLL-CXXC / FITC-HOXA9 DNA fluorescence polarization; active = well fitted inhibition curve with a large enough effect in the polarisation, with a control signal flat, not every such curve was filed as active; inconclusive = small, poorly fitted or top-dose-only effect, or effect the other way, or a change in a side signal; inactive = no such curve, though single readings can be large or run the other way; the % refers to the polarisation; note: potency is the fitted concentration of half-maximal effect
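Steps: dispense CXXC domain solution (7 uM) → pin compounds or unlabeled HOX-A9 DNA control → 5 min ambient → add FLSN-HOX-A9 solution (50 nM) → spin → 30 min ambient → fluorescence polarization. Tris pH 7.5/NaCl/DTT/BSA buffer.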
Menin-MLL FL inh: displaces fluorescein MLL peptide from human menin. FP activity change, % at 61.4 µM. AID 1766. Fluorescence polarization, fluorescein-MLL peptide displacement from menin. 290,000 tested, under 10 active; active = well fitted curve in the direction sought with a large enough effect in the polarisation, not every such curve was filed as active; inconclusive = small, poorly fitted or top-dose-only effect, or effect the other way, or a change in a side signal; inactive = no such curve, though single readings can be large or run the other way; the % refers to the polarisation; note: % of control where 0% means no effect
The depositor's hits bear a star; ? = inconclusive; . = no result given. This is one part of a sample in which hits are shown more often than they occur.

SMILES	Chronic BCR inh	PTAP TSG101 blk	Menin MLL FP TR	B2AR arrestin	CXXC DNA block	Menin-MLL FL inh
COc1ccc(NCc2cc(=O)[nH]c3ccccc23)cc1	-13%	-4%	40µM*	0%	21%	-21
CCOC(=O)C1CCCc2c1[nH]c1c(C(N)=O)cccc21 (configuration not stated)	?	0%	-8%	-1%	-3%	1
CCn1cnc2scc(-c3ccccc3)c2c1=O	-4%	-6%	-16%	0%	14%	-1
O=C(Cn1cnc2sc(-c3ccccc3)cc2c1=O)NCc1ccccc1	?	-5%	?	-1%	-1%	6
O=C(Nc1nc(-c2ccccc2)cs1)C1COc2ccccc2O1 (configuration not stated)	?	0%	-20%	0%	17%	5
CCCNC(=O)Cn1c(=O)/c(=C\c2ccc(-c3cccc([N+](=O)[O-])c3)o2)s/c1=C\C(=O)C(C)(C)C	?	?	?	0%	-8%	-3
Cc1csc(SCC(=O)Nc2nncs2)n1	-13%	-5%	-8%	0%	3%	-1
COc1cccc(CNCCO)c1OCc1ccc(Cl)cc1	12%	1%	-4%	0%	2%	-2
Cc1cnn(CCC(=O)NNC(=S)NCC(C)C)c1	18µM*	-1%	2%	0%	17%	1
Cc1cc(-c2ccccc2)n(-c2cc(N/N=C/c3ccccc3O)ncn2)n1	15µM*	-9%	?	-1%	23%	0
Oc1ccc(COC2CCCC2)c2cccnc12	7.3µM*	.	.	7%	.	.
CCOc1cc(CNc2ccc(N3CCCC3)cc2)cc(Cl)c1OC	-12%	-1%	?	3%	-1%	-4
CCOc1ccc2noc3c2c1C(=O)c1ccccc1-3	14%	-1%	8.9µM*	0%	?	?
Cc1cccc(NC(=O)c2cc(NC(=O)c3ccco3)ccc2Cl)n1	23µM*	1%	16%	0%	-14%	1
COC(=O)c1ccc(C2c3c(oc4ccc(Cl)cc4c3=O)C(=O)N2CCN2CCOCC2)cc1 (configuration not stated)	?	-6%	.	-1%	-6%	10
CCOc1ccccc1CNc1ccc(O)cc1	-10%	-1%	28µM*	14%	-16%	-4
Cc1nc2ccc(C(=O)O)cc2c2c1CC(C)S2 (configuration not stated)	?	-4%	20µM*	0%	9%	15
COc1ccccc1CN1C(=NC(=O)CCC2CCCC2)SC2CS(=O)(=O)CC21 (configuration not stated)	1%	-2%	.	0%	7%	.
Cc1ccccc1Oc1ncnc2oc(-c3ccccc3)cc12	-4%	-2%	20%	0%	20%	4
COc1cc(CNc2ccc(N3CCCC3)cc2)cc(Cl)c1OC	?	0%	28µM*	0%	38%	-1
Fc1ccccc1COc1ccc(Br)cc1CNCc1ccncc1	?	-9%	?	0%	-20%	-1
COc1ccc(C2=Nn3c(nnc3-c3ccccc3OC)SC2)cc1OC1CCOC1 (configuration not stated)	8.2µM*	0%	.	4%	.	.
C/C(=N\O)C(=O)Nc1ccccc1	-1%	-5%	.	-1%	4%	1
O=C(c1cccs1)N1N=C(c2ccccc2)CC1c1ccccc1O (configuration not stated)	?	1%	18µM*	0%	13%	8
C[C@](N)(Cc1ccc(O)c(O)c1)C(=O)O	0%	0%	?	0%	0%	3
SMILES	Chronic BCR inh	PTAP TSG101 blk	Menin MLL FP TR	B2AR arrestin	CXXC DNA block	Menin-MLL FL inh
COc1ccc(C2=NS(=O)(=O)N(C)C(C(=O)NC(C)c3ccccc3)=C2)cc1OC (configuration not stated)	1%	-6%	7%	-1%	.	-2
Cc1nn(C)c(Cl)c1NC(=O)OCc1ccccc1	3%	-8%	-6%	0%	16%	0
Cc1nc2cc(C(=O)O)ccc2s1	?	0%	-7%	0%	-7%	0
O=C(N/N=C\c1cn(-c2ccccc2)nc1-c1ccccc1)c1ccc2c(c1)OCO2	?	-1%	25µM*	0%	27%	8
CCNC(=S)NNC(=O)c1csc(CC)c1	4%	-2%	5%	0%	-4%	6
COc1ccc2nc(C)cc(N/N=C/c3ccccc3)c2c1	?	0%	.	10%	.	.
CC1(C)CC(Nc2ccc(Nc3ccccc3)cc2)CC(C)(C)N1	?	-4%	20µM*	0%	-3%	2
COC(=O)CCC(=O)Nc1ccc(Cl)c(Cl)c1	6%	-2%	4%	1%	-6%	3
COc1ccccc1N1CCN(c2ccnc3cc(Cl)ccc23)CC1	20µM*	-6%	-17%	-1%	4%	2
N#CC1(C#N)COC23CCCCC2C1(C#N)C(=N)O3 (configuration not stated)	?	-6%	28µM*	0%	-20%	?
CO/N=C\CC(=O)Nc1ccc(Cl)c(Cl)c1	2%	0%	25µM*	0%	-9%	0
COc1ccc(/C=N/Nc2cc(C)nc3ccc(OC)cc23)c(OC)c1	?	1%	13µM*	-1%	?	-10
C=CCn1c(-c2oc3nc(-c4ccccc4)cc(-c4ccccc4)c3c2N)n[nH]c1=S	-1%	5%	6%	-2%	-3%	9
Nc1ccn(CC(=O)NCc2ccccc2)c(=O)n1	-1%	.	.	0%	.	.
Fc1ccccc1-c1ccc(/C=N/Nc2nc3ccccc3[nH]2)o1	23µM*	0%	?	0%	60%	4
COc1ccccc1NC(=O)N1CCN(c2ccnc3cc(Cl)ccc23)CC1	?	-3%	.	0%	-9%	-1
O=C(Cn1c(=O)oc2cc(S(=O)(=O)N3CCCCCC3)ccc21)NC1CCCCCCC1	0%	0%	-7%	0%	1%	1
CC1=CC(=O)c2c(O)ccc(O)c2C1=O	8%	.	?	3%	32µM*	?
COc1ccc2c(c1)c(/C=N/Nc1nc3ccccc3[nH]1)c(C)n2C	16µM*	1%	.	0%	20%	10
CC(=O)c1c(-c2ccccc2)[nH]c2ccccc12	?	-2%	-30%	0%	4%	4

Compound activity: PubChem, National Center for Advancing Translational Sciences (NCATS)
